{"source": "PubChem BioAssay (EPA / NIEHS)", "note": "Calls of active or inactive are those of the source. The calls were made as follows: active = hit-call score of the fitted dose curve at least 0.9, where 1 is the maximum; inactive = score below 0.9."}
{"read-out": "Interleukin-1 alpha (IL1a), IL1A (gene 3552)", "test": "BSK_LPS_IL1a: BioMAP Diversity Plus: LPS Assay for Interleukin-1 alpha (IL1a) Biomarker Activity (AID 2283080)", "conditions": "primary human HUVEC with PBMC; actives raise or lower the signal", "procedure": "BSK_LPS is a cell-based, multiplexed-readout assay that uses umbilical vein endothelium and peripheral blood mononuclear cells, a human vascular primary cell co-culture, with measurements taken at 24 hours after chemical dosing in a 96-well plate.BSK_LPS_IL1a is an assay component measured in the BSK_LPS assay. It measures IL-a antibody related to regulation of gene expression using ELISA technology.Data from the assay component BSK_LPS_IL1a was analyzed into 1 assay endpoint. This assay endpoint, BSK_LPS_IL1a, was analyzed with bidirectional fitting relative to DMSO as the negative control and baseline of activity. Using a type of binding reporter, gain or loss-of-signal activity can be used to understand changes in the signaling as they relate to the gene IL1A. Furthermore, this assay endpoint can be referred to as a primary readout, because this assay has produced multiple assay endpoints where this one serves a signaling function. To generalize the intended target to other relatable targets, this assay endpoint is annotated to the cytokine intended target family, where the subfamily is interleukins.\nThe levels of cell surface (or secreted, indicated by the prefix \"s\") biomarker endpoints were measured by ELISA. Overt cytotoxicity to cells in confluent adherent cultures (all systems other than the BT system) was assessed by measuring total protein levels using sulforhodamine B (SRB) staining in parallel cultures at the time of biomarker measurements, indicated as SRB endpoints. For proliferation assays for adherent cell types, individual cell types are cultured at sub-confluence and relative cell numbers quantified by SRB staining at time points optimized for each system (48 h: 3C and CASM3C systems; 72 h: BT and HDF3CGF systems; 96 h: SAg system). SRB was performed by staining cells with 0.1% SRB after fixation with 10% TCA and reading wells at 560 nm.Viability and proliferation of PBMC (T cells) was quantified by Alamar Blue reduction for the SAg and BT systems. For PBMC viability (referred to as PBMC Cytotoxicity within the assay endpoint names), cells were plated (75,000/well in a 96-well plate) and then chemical samples added for 1 h before addition of activators, SEB and TSST-1 (20 ng/mL final concentration each). Cells were incubated for 90 h. Then, Alamar Blue (20 uL/well) (Invitrogen, Cat DAL1100) was added for 6 h, and the plates were read with a fluorescence microplate reader at 546/580 nm (excitation/emission). For PBMC proliferation, cells were plated and activated as above but incubated for only 16 h prior to addition of Alamar Blue. Plates were read after 6 h."}
{"smiles": "OC12N=C(c3ccccc3)SC1Cc1cc(Cl)ccc12", "note": "(stereo not given)", "AC50": "25.3 µM (active)"}
{"smiles": "Cc1oc2c(NC(=O)c3c(Cl)cccc3Cl)cccc2c1C(C)(C)O", "outcome": "inactive"}
{"smiles": "CCN(Cc1cccc(S(=O)(=O)O)c1)c1ccc(C(=C2C=CC(=[N+](CC)Cc3cccc(S(=O)(=O)O)c3)C=C2)c2ccccc2S(=O)(=O)[O-])cc1", "outcome": "inactive"}
{"smiles": "CC(C)(C)c1csc(-c2cc3cc(OCc4ccccc4CC(=O)O)ccc3o2)n1", "AC50": "20.5 µM (active)"}
{"smiles": "Cc1c2ccccc2c(C)c2c1ccc1ccccc12", "AC50": "26.8 µM (active)"}
{"smiles": "CN(C)c1ccc(C(=C2C=CC(=[N+](C)C)C=C2)c2ccc(N(C)C)cc2)cc1", "AC50": "0.147 µM (active)"}
{"smiles": "Oc1ccc2ccccc2c1", "outcome": "inactive"}
{"smiles": "C[C@]12CC[C@@H]3c4ccc(O)cc4CC[C@H]3[C@@H]1CCC2=O", "outcome": "inactive"}
{"smiles": "O=C(O)c1ccccc1-n1cc(C(=O)O)c(=O)c2cc(Nc3c(F)cc(F)cc3Cl)c(Cl)cc21", "outcome": "inactive"}
{"smiles": "Cc1cccc2ccccc12", "outcome": "inactive"}
{"smiles": "Cc1cc(F)ccc1-c1cc(N2CC[C@@H](O)[C@H]2CO)ncc1N(C)C(=O)C(C)(C)c1cc(C(F)(F)F)cc(C(F)(F)F)c1", "AC50": "9.95 µM (active)"}
{"smiles": "Cc1ncc(CO)c(CO)c1O", "outcome": "inactive"}
{"smiles": "c1ccc(C[n+]2cccc3ccccc32)cc1", "outcome": "inactive"}
{"smiles": "Cc1cn([C@H]2C[C@H](N=[N+]=[N-])[C@@H](CO)O2)c(=O)[nH]c1=O", "outcome": "inactive"}
{"smiles": "O=CCCCC=O", "AC50": "32.9 µM (active)"}
{"smiles": "O=c1[nH]sc2ccccc12", "AC50": "8.77 µM (active)"}
{"smiles": "CCCC(=O)OCCC(C)C", "outcome": "inactive"}
{"smiles": "O=c1ccc2ccccc2o1", "outcome": "inactive"}
{"smiles": "O=C(OCCCCCCOC(=O)c1ccccc1)c1ccccc1", "outcome": "inactive"}
{"smiles": "O=C(Nc1ccc(Cl)cc1)Nc1ccc(Cl)c(Cl)c1", "AC50": "3.86 µM (active)"}
{"smiles": "CC(C)(O)c1ccc(CNC(=O)c2cccnc2Oc2ccc3nonc3c2)cc1", "outcome": "inactive"}
{"smiles": "CC(O)CC(C)(C)O", "note": "(stereo not given)", "outcome": "inactive"}
{"smiles": "Cc1ccc(C(C)C)cc1", "outcome": "inactive"}
{"smiles": "CCCCCCCCCCCO", "outcome": "inactive"}
{"smiles": "CCO[Si](CCCNC(N)=O)(OCC)OCC", "outcome": "inactive"}
{"smiles": "CCCCCc1ccc(N)cc1", "outcome": "inactive"}
{"smiles": "CC[C@H](NC(=O)c1cc(F)ccc1NS(=O)(=O)c1cccc2cccnc12)c1ccccc1", "outcome": "inactive"}
{"smiles": "CCCCCCCCN(C)CCCCCCCC", "outcome": "inactive"}
{"smiles": "O=C1O[C@H]([C@@H](O)CO)C(O)=C1O", "outcome": "inactive"}
{"smiles": "Cc1occc1C(=O)Nc1ccc(C(=O)N2CCC(F)(F)/C(=C\\C(=O)N3CCC(N4CCCCC4)CC3)c3ccccc32)cc1", "outcome": "inactive"}
{"smiles": "CN(C)C(=O)C1(N2CCCCC2)CCN(CC[C@@]2(c3ccc(Cl)c(Cl)c3)CN(C(=O)c3ccccc3)CCO2)CC1", "AC50": "18.9 µM (active)"}
{"smiles": "CC(=O)N1CCN(c2ccc(OC[C@H]3CO[C@](Cn4ccnc4)(c4ccc(Cl)cc4Cl)O3)cc2)CC1", "AC50": "35.6 µM (active)"}
{"smiles": "CN1C(=O)N(c2ccccc2Br)Cc2cnc(Nc3ccc4c(c3)OCC(CO)O4)nc21", "note": "(stereo not given)", "AC50": "9.1 µM (active)"}
{"smiles": "Clc1ccccc1C(c1ccccc1)(c1ccccc1)n1ccnc1", "AC50": "30.5 µM (active)"}
{"smiles": "c1ccc2ccccc2c1", "outcome": "inactive"}
{"smiles": "CCCCOC(=O)c1ccc(O)cc1", "outcome": "inactive"}
{"smiles": "CN(C[C@@H](CC[N+]12CCC(C3CCCCC3)(CC1)CC2)c1ccc(Cl)c(Cl)c1)C(=O)c1cc(C(F)(F)F)cc(C(F)(F)F)c1", "AC50": "18.4 µM (active)"}
{"smiles": "c1ccc2n[nH]nc2c1", "outcome": "inactive"}
{"smiles": "OCCO", "outcome": "inactive"}
{"smiles": "COc1cccc([C@H](O)C2CCN(CCc3ccc(F)cc3)CC2)c1OC", "outcome": "inactive"}
